“And” between values parts separate entries of the source, which are not always exact repeats. Equal entries are not always repeated. In all, about 290,000 compounds went through this assay and about 890 (0.31%) were called active. Rule as the data show it: active = inhibition mostly above about 52% (no sharp cut-off); inactive = mostly below about 76%. Only a selection was taken, and actives are over-represented in it overall.
Experiment: inhibitors of HIV fusion peptide binding, primary screen, biochemical, uHTS, fluorescence dequenching (AID 1986)
Details: cell-free peptide binding, 30 min, stronger effect = higher value
[1] = measured here: repeat confirmation average inhibition, at 18.6 µM

| SMILES | inhibition (at 20 µM) | inhibition [1] |
| --- | --- | --- |
| CCCC(=O)n1nc(-c2ccccc2)nc1SC | 3.2% (inactive) | – |
| O=C(O)c1cc(-c2ccco2)nc2ccccc12 | 0.1% (inactive) | – |
| COC(=O)c1sc(N2C(=O)C(O)=C(C(=O)c3ccc(C)o3)C2c2ccc(OC)c(OC)c2)nc1C (stereo not given) | 15.3% (inactive) | – |
| Cc1ccc2[nH]cc(/C=C/c3cc[n+](C)cc3)c2c1 | 160% (inactive) | – |
| Cc1c2ccccc2nc2c(F)c(NC(C)C)c(F)c(F)c12 | 36.2% (inactive) | – |
| Cn1cccc1/C=C1\SC(=S)N(NC(=O)c2ccccc2Cl)C1=O | 22.1% (inactive) | – |
| Cc1ccc(-c2nn(-c3ccccc3)cc2/C=C2\SC(=S)N(CCCCCC(=O)O)C2=O)o1 | 82% (active) | – |
| CCCCCCNc1cc2n(c(=O)n1)CCc1cc(OC)c(OC)cc1-2 | -3.2% (inactive) | – |
| Cc1cc(Nc2ccccc2)n(C(=O)c2ccccc2)n1 | -3% (inactive) | – |
| O=C(CN1C(=O)/C(=C\c2ccco2)SC1=S)Nc1ccc(O)cc1C(=O)O | 75.1% (active) | – |
| CCOC(=O)c1c(NC(=O)N/N=C/c2ccc(O)c(OC)c2)sc(C(C)=O)c1C | -2.2% (inactive) | – |
| Cc1cc(OCC(=O)NC(Cc2ccc(Cl)cc2)C(=O)O)c2c(C)cc(=O)oc2c1 (stereo not given) | 4.4% (inactive) | – |
| Cc1ccc(C(=O)NN2C(=O)/C(=C/c3cn(C)c4ccccc34)SC2=S)cc1 | 86.9% (active) | 91.3% |
| Cc1cc(Sc2nc(N)ncc2[N+](=O)[O-])ncn1 | -1.5% (inactive) | – |
| CCS(=O)(=O)Nc1cccc(C2=NN(S(C)(=O)=O)C(c3cccs3)C2)c1 (stereo not given) | 0.5% (inactive) | – |
| COc1ccc(Cl)cc1N1C(=O)CN(Cc2cc(OC)c(OC)c(OC)c2)C1=S | 1% (inactive) | – |
| NC(=O)NCc1cccc(Cl)c1 | 2.5% (inactive) | – |
| CC1(C)CCCC2=C1CC1C(=O)N(Cc3cccnc3)C(=O)C1C2 (stereo not given) | 1.5% (inactive) | – |
| COc1ccc(O)c(/C=c2/sc3nc4cc(C)c(C)cc4n3c2=O)c1 | -3.1% (inactive) | – |
| O=C(O)CCCCC1SCC2NC(=O)NC21 (stereo not given) | 0.9% (inactive) and -0.7% (inactive) | – |
| CC1(C)CC(NCc2cccc([N+](=O)[O-])c2)CC(C)(C)N1 | -1.8% (inactive) | – |
| CC(=O)c1sc(NS(=O)(=O)c2ccc(C)cc2)nc1-c1ccccc1 | 19.8% (inactive) | – |

| SMILES | inhibition (at 20 µM) | inhibition [1] |
| --- | --- | --- |
| COc1ccc2c(/C=C/c3cc[n+](C)cc3)c[nH]c2c1 | 6.5% (inactive) | – |
| O=[N+]([O-])c1ccc(/C=N\NS(=O)(=O)c2ccc(F)cc2)o1 | 1.3% (inactive) | – |
| CCN(CC)c1ccc(/C=C2/C(=O)ON=C2C)cc1 | 100% (active) | – |
| CCOc1cc(/C=C2\SC(=Nc3ccccc3)N(c3ccccc3)C2=O)ccc1OCC(=O)O | 58.9% (active) | – |
| Oc1ccc(Cl)cc1N=Nc1ccccc1 | -2.6% (inactive) | – |
| O=c1c(-c2ccccc2)coc2c(CN3CCCCC3)c(O)ccc12 | 0.2% (inactive) | – |
| Cn1c(SCC(=O)Nc2ccc3c(c2)OCCO3)nnc1C1CC1 | 0.2% (inactive) | – |
| CCOC(=O)C(=CNc1ccc(C(F)(F)F)cc1Cl)C(=O)OCC | 0.9% (inactive) | – |
| Nc1c(C(=O)N/N=C/c2ccccc2Cl)oc2nc(-c3ccccc3)cc(-c3ccco3)c12 | 51.3% (active) | 69.2% |
| CCn1c(=O)c2c(nc3n2CCCN3CCc2ccc(OC)c(OC)c2)n(C)c1=O | -0.3% (inactive) | – |
| CCN(CC)S(=O)(=O)c1ccc(C(=O)/C=C/c2ccc(-c3ccc([N+](=O)[O-])cc3)o2)cc1 | 73.1% (active) | 88.1% |
| COc1ccc(CCN2CCCn3c2nc2c3c(=O)n(CC(C)C)c(=O)n2C)cc1OC | 0.5% (inactive) | – |
| CC(C)(C)C(=O)NC(=S)Nc1ccccc1C(N)=O | -0.3% (inactive) | – |
| COc1cc(/C=C2/C(=N)N3C(SC)=NSC3=NC2=O)ccc1OC(=O)c1ccco1 | 59.5% (inactive) | 17.2% |
| COc1ccccc1CNC(=O)C1CCC(CNS(=O)(=O)c2ccc(F)cc2)CC1 (stereo not given) | -1% (inactive) | – |
| Cc1ccc(N=C2NC(=O)/C(=C/c3cn(C)c4ccccc34)S2)cc1C | 74.7% (active) | 73.2% |
| CCN(CC)c1ccc(/C=C(/C#N)C(=O)NC(C)C)o1 | 113% (active) | – |
| Cc1cc(-c2csc(NC(=O)c3ccc(=O)[nH]c3)n2)c(C)n1Cc1ccco1 | 61% (active) | – |
| c1ccc(-c2nc3ccccc3c3nncn23)cc1 | -1.8% (inactive) | – |
| NS(=O)(=O)c1ccc(-c2ccc(C=C3C(=O)c4ccccc4C3=O)o2)cc1 | 1.7% (inactive) | – |
| CN(C)c1ccc(/C=C/c2nc3ccccc3s2)cc1 | 3.1% (inactive) | – |
| CC(Sc1ccccc1)C(=O)NCCc1ccccc1 (stereo not given) | 0.1% (inactive) | – |

| SMILES | inhibition (at 20 µM) | inhibition [1] |
| --- | --- | --- |
| Cc1cc(C)c(/C=N/n2c(C)cc(C)c(C#N)c2=O)c(C)c1 | -2.5% (inactive) | – |
| Cc1cc2ccccn2c1C(=O)c1ccc(N/N=C/c2ccc(C(=O)O)cc2)c([N+](=O)[O-])c1 | 52.9% (active) | – |
| O=C(Oc1ccc2c(c1)O/C(=C\c1ccncc1)C2=O)c1ccccc1 | 86.3% (inactive) | 3% |
| O=C(N/N=C/c1ccc([N+](=O)[O-])o1)c1cn(-c2ccccc2)nc1-c1ccc(Cl)cc1 | 64% (active) | – |
| COC(=O)c1cc2c(C)c(C)c3ccccn3c-2c1C(=O)OC | -1.6% (inactive) | – |
| Clc1ccccc1OCCN1CCC(Cc2ccccc2)CC1 | -0.6% (inactive) | – |
| Cc1cccc2c(N=O)c(O)[nH]c12 | 17.9% (inactive) | – |
| CCS(=O)(=O)C1=NN2C(=N)/C(=C\c3ccc(OC(=O)c4ccco4)c(OC)c3)C(=O)N=C2S1 | 34.9% (inactive) | – |
| CO/N=C(\c1nonc1N)N1CCN(c2ccc(Cl)cc2[N+](=O)[O-])CC1 | -0.3% (inactive) | – |
| O=C1/C(=C/c2cccs2)CCC/C1=C\c1cccs1 | 31.9% (inactive) | – |
| CC(C)(C)c1ccc(C(=O)Nc2sc3c(c2C(=O)O)CCC3)cc1 | 50.9% (active) | – |
| C/C(CC(=O)Nc1ccc(Cl)c(C(F)(F)F)c1)=N\NC(=O)c1ccccc1O | 26.3% (inactive) | – |
| CCN(CC)C(=O)Cn1cc(S(=O)(=O)CC(=O)Nc2ccccc2C)c2ccccc21 | 1.2% (inactive) | – |
| COc1cc2c(cc1NC(=S)NC(=O)/C=C/c1ccc(OC)c(OC)c1)oc1ccccc12 | 1.2% (inactive) | – |
| COc1ccc(CC(=O)Nc2c(C(=O)N3CCN(c4ncccn4)CC3)oc3ccccc23)cc1 | -0.6% (inactive) | – |
| CCOC(=O)C1=C(O)/C(=C/c2cc(OC)c(OC)c(OC)c2)SC1=Nc1ccc(OC)cc1 | -0.4% (inactive) | – |
| CC1(C)CC(=O)C2=C(C1)N(c1ccc(F)cc1)C(=O)C2(NC(=O)c1ccccc1)C(F)(F)F (stereo not given) | -0.9% (inactive) | – |
| O=C1OC(c2cccs2)=N/C1=C/c1ccc(-c2cccc(C(=O)O)c2)o1 | 53% (inactive) | 13.5% |
| O=C(OC1CCCCC1)c1ccc2c(c1)C1C=CCC1C(C(=O)O)N2 (stereo not given) | 56.1% (active) | – |
| C[C@@H]1Cc2c(O)c(O)cc(O)c2C(=O)O1 | 27.3% (inactive) | – |
| Cc1cc(/C=C2\SC(=S)N(Cc3ccco3)C2=O)c(C)n1-c1ccccc1 | 43.7% (inactive) | – |
| COc1ccc(-n2c(O)c(/C=N/NS(=O)(=O)c3ccc(C)cc3)c3ccccc3c2=O)cc1OC | 152% (inactive) | – |

| SMILES | inhibition (at 20 µM) | inhibition [1] |
| --- | --- | --- |
| CN(C)CCNc1oc(-c2ccccc2F)nc1C#N | 0.5% (inactive) | – |
| CC1=NN(C(=O)c2ccccc2C)C(O)(c2ccc(Cl)cc2)C1 (stereo not given) | -2.2% (inactive) | – |
| CCOC(=O)c1c(NC(=S)Nc2ccc(Cl)cc2)sc2c1CCN(C)C2 | 23.1% (inactive) | – |
| O=C(N/N=C/c1ccccc1C(=O)O)c1cc(-c2ccc3c4c(cccc24)CC3)n[nH]1 | 69.6% (active) | – |
| O=C(N/N=C/c1cc([N+](=O)[O-])cc([N+](=O)[O-])c1O)/C(=C\c1cccs1)NC(=O)c1ccccc1 | 65% (active) | – |
| CCOC(=O)N1CCC(N2C(=O)c3ccccc3C2Nc2cc(C)cc(C)c2)CC1 (stereo not given) | -0.9% (inactive) | – |
| COC(=O)CCSCC(=O)Nc1ccc(S(=O)(=O)N2CCOCC2)cc1OC | 0.8% (inactive) | – |
| Cc1onc(-c2ccccc2Cl)c1C(=O)N1CCCc2ccccc21 | -0.5% (inactive) | – |
| N#C/C=C(/N)N1CCN(c2ccc(Cl)c(Cl)c2)CC1 | -2.3% (inactive) | – |
| CCCOC(=O)C1C2C=CC3(CN(c4cccc(Cl)c4)C(=O)C13)O2 (stereo not given) | 0.8% (inactive) | – |
| CCOC(=O)/C(=N\Nc1cccc(C(F)(F)F)c1)N1CCOCC1 | -4.2% (inactive) | – |
| CCOc1ccc(Br)cc1S(=O)(=O)NCCN(C)C | 2% (inactive) | – |
| COC(=O)c1ccc2c(c1)C(C)(C)C(/C=C/c1ccc(OC)c(OC)c1OC)=[N+]2C | 10.3% (inactive) | – |
| Cc1ccc2c(c1)C1C=CCC1C(C(=O)O)N2 (stereo not given) | 62.4% (active) | – |
| CCOC(=O)c1ccc(N2C(=O)c3n[nH]c(-c4ccco4)c3C2c2cccc([N+](=O)[O-])c2)cc1 (stereo not given) | 14.6% (inactive) | – |
| COc1ccc(-n2c(C)cc(/C=C3\SC(=S)NC3=O)c2C)cc1 | 32.3% (inactive) | – |
| O=[N+]([O-])c1ccc(/C=C/C2=NN(c3ccccc3)C(c3ccco3)C2)o1 (stereo not given) | 18.7% (inactive) | – |
| N#C/C(=C/c1ccc(-c2ccccc2)o1)c1nc(-c2cccs2)cs1 | 62.6% (active) | – |
| CCN1C(=O)/C(=C/c2ccc(N3CCCC3)cc2)NC1=S | 149% (inactive) | – |
| O=C(Cc1ccc([N+](=O)[O-])cc1)Nc1ccc2c(c1)OCO2 | 0.9% (inactive) | – |
| O=C(O)CCCN1C(=O)/C(=C/c2cn(-c3ccccc3)nc2-c2cccs2)SC1=S | 79.6% (active) | 142% |
